Bioassay records (PubChem)
PLK1 PBD block – PLK1 (human) polo-box domain binding inhibition; Plk1 PBD binding of FITC phosphopeptide, fluorescence polarization; P53350; 360,000 compounds, 2.8% hits; Potency, µM, hits mostly inhibitors; also: series mostly up to about 57 µM; nearly all actives have a fitted effect of over 65% in size
Target sequence (P53350 whole entry, looked up, the tested form may be a part): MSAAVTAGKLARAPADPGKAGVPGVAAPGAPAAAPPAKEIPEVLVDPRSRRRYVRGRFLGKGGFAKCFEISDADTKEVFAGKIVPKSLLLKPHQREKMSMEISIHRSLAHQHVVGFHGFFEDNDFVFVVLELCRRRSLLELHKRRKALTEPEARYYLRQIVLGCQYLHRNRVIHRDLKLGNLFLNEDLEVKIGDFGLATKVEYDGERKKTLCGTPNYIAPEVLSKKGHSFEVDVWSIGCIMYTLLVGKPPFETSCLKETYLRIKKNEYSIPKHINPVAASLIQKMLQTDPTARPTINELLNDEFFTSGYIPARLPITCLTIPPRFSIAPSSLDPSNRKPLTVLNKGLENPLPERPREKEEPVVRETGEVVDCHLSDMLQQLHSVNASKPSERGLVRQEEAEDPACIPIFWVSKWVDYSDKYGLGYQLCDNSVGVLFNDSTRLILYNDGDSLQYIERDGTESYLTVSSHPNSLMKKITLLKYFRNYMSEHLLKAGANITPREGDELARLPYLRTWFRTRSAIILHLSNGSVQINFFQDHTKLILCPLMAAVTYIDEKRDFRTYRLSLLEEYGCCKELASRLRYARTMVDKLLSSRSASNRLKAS
G9a inh – inhibitors of human histone lysine methyltransferase G9a; 350,000 compounds, 8.8% hits; Q96KQ7; AID 504332; G9a H3K9 monomethylation, AlphaScreen, 2 h; Potency, µM (titrated, usually from 102 µM), hits mostly inhibitors; also: nearly all actives have a fitted effect of over 75% in size
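Using a bead-based AlphaScreen, monomethylated H3K9 product from 2 h room-temperature reactions (G9a 20 nM, peptide 500 nM, SAM 20 uM) was detected with 0.5 ug/mL rabbit anti-H3K9me1 antibody.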
ALOX12 inh – inhibitors of human 12S-lipoxygenase ALOX12 | purified 12hLO, xylenol orange hydroperoxide absorbance | P18054 | 580,000 compounds, 1.1% hits | Potency, µM (top dose mostly 108 µM), actives largely listed as inhibitors
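Hydroperoxide product was detected by ferrous iron/xylenol orange as the 573 to 405 nm absorbance ratio. Arachidonic acid at 40 uM (final) was turned over for 30 min at room temperature by 150 nM human 12hLO, pH 7.0 Hepes buffer, after 15 min compound preincubation.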
BAZ2B inh – inhibitors of human BAZ2B bromodomain; AlphaScreen BAZ2B-H3K14Ac peptide displacement; Potency, µM (top dose mostly 114 µM), hits mostly inhibitors; Q9UIF8; 360,000 compounds, 4.4% hits; also: nearly all actives have a fitted effect of over 60% in size
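BAZ2B 50 nM plus b-H3(5-23)K14Ac 50 nM, PBS pH 7.4/0.01% Tween-20, 30 min RT; compound added (max 110 uM), 30 min RT; streptavidin donor/Ni-chelate acceptor beads 10 ug/mL final, 20 min dark; AlphaScreen read.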
JMJD2A Tudor – inhibitors of human JMJD2A Tudor domain; AlphaScreen JMJD2A-Tudor / H3K4me3 peptide binding; AID 504339; Potency, µM (titrated, usually from 114 µM), actives largely listed as inhibitors; O75164; 390,000 compounds, 4.4% hits; also: nearly all actives have a fitted effect of over 50% in size
HP1b binding inh – inhibitors of HP1-beta chromodomain binding to methylated histone tails; AlphaScreen HP1-beta / biotin-H3K9me3 peptide binding; 390,000 compounds, 0.56% hits; AID 540317; Potency, µM (highest dose often 114 µM), most hits filed as inhibitors; also: nearly all actives have a fitted effect of over 70% in size
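AlphaScreen: HP1-beta (50 nM) preformed 30 min with biotin-H3(1-18)K9me3 peptide (50 nM) in PBS pH 7.4, 0.01% Tween-20. Compound added for 30 min at RT, then streptavidin donor/nickel chelate acceptor beads (10 ug/mL) for 30 min.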
TbPYK inh – Trypanosoma brucei pyruvate kinase inhibition, cherry-pick confirmation | shares compounds with PLK1 PBD block | recombinant TbPYK, Kinase-Glo ATP luminescence | Potency, µM (highest dose often 76.9 µM), actives largely listed as inhibitors | 890 compounds, 67% hits | AID 720569; also: nearly all actives have a fitted effect of over 70% in size
TbPYK orthogonal – orthogonal confirmation of Trypanosoma brucei pyruvate kinase inhibitors. 890 compounds, 62% hits. shares compounds with PLK1 PBD block. Potency, µM (highest dose often 76.9 µM), hits mostly inhibitors. recombinant TbPYK, ADP-Glo luminescence, 60 min; also: nearly all actives have a fitted effect of over 75% in size
Of the large screens only hits and unclear results are named; the others gave an inactive call (follow-up assays come after a bar, where shown). Only some compounds are listed: those with a hit (about 9% of all), similar ones and a draw of the others. Calls follow the shape of the dose curve; as a rule, active = well fitted curve in the direction sought with a large enough effect; inconclusive = small, poorly fitted or top-dose-only effect, or another doubt; inactive = no such curve, though single readings can be large; an effect the other way counts as inactive or inconclusive.

O=C(NC(=S)NNC(=O)[C@H]1C[C@@H]1c1ccccc1)c1ccc(-c2ccccc2)cc1	none (no result: PLK1 PBD block, G9a inh, BAZ2B inh, JMJD2A Tudor, HP1b binding inh)
CNC(=O)[C@@H]1CN(C(=O)c2cc(-c3cc(C)ccc3C)n[nH]2)C[C@H]1CO	none (no result: PLK1 PBD block, G9a inh, BAZ2B inh, JMJD2A Tudor, HP1b binding inh)
O=C1CSC(=S)N1N=Cc1ccccc1O	PLK1 PBD block 13µM, ALOX12 inh 6.3µM, JMJD2A Tudor 18µM, HP1b binding inh inconclusive (no result: G9a inh, BAZ2B inh) | TbPYK inh 13µM | TbPYK orthogonal 13µM
CN(C)c1ccc(C(=S)N2CCN(Cc3ccccc3)CC2)cc1	PLK1 PBD block 4.2µM, G9a inh 8.9µM, BAZ2B inh 35µM, JMJD2A Tudor 56µM, HP1b binding inh inconclusive | TbPYK inh 5µM | TbPYK orthogonal 4.5µM
CCCCn1nnnc1C1(C)CCC(=O)N1CCCn1ccnc1 (stereo not drawn)	PLK1 PBD block 6µM (no result: G9a inh, BAZ2B inh, JMJD2A Tudor, HP1b binding inh) | TbPYK inh 14µM | TbPYK orthogonal 35µM
Cc1ccc(O)c(C(=O)c2cnc3onc(-c4ccc(F)cc4)c3c2)c1	G9a inh inconclusive, HP1b binding inh inconclusive
CCCCSc1nc(CCC)cc(=O)[nH]1	G9a inh inconclusive
Cc1cc(C2=NNC(=Nc3ccc(S(=O)(=O)N4CCOCC4)cc3)SC2)c(C)n1C	G9a inh 32µM, ALOX12 inh inconclusive, JMJD2A Tudor inconclusive | TbPYK inh 18µM | TbPYK orthogonal 16µM
CCOC(=O)N1CCN(Cc2nc(Cc3cccc(F)c3)no2)CC1	G9a inh inconclusive
COC1=C(OC)C(=O)C(Sc2ccc3ccccc3c2)=CC1=O	PLK1 PBD block 0.75µM, ALOX12 inh 2µM, JMJD2A Tudor 3.5µM, HP1b binding inh 4.5µM (no result: G9a inh, BAZ2B inh) | TbPYK inh 0.35µM | TbPYK orthogonal 2.2µM
CN1CCN(C(=S)c2ccc(Br)cc2)CC1	PLK1 PBD block 4.2µM, G9a inh 20µM | TbPYK inh 7.1µM | TbPYK orthogonal 7.9µM
CC1(c2ccccc2Cl)NC(=O)N(CC(=O)Nc2cccnc2Cl)C1=O (stereo not drawn)	none
O=C(CSc1nc2ccc([N+](=O)[O-])cc2[nH]1)NC1CCCCC1	none
O=C(Nc1cnn(Cc2ccc(Cl)cc2)c1)c1cccs1	PLK1 PBD block 6.7µM, JMJD2A Tudor inconclusive | TbPYK inh inactive | TbPYK orthogonal inactive
CC1=C(C)CS(=O)N(S(=O)(=O)c2ccc(Cl)cc2)C1 (stereo not drawn)	PLK1 PBD block 1.3µM, G9a inh 2.2µM, ALOX12 inh 40µM | TbPYK inh 16µM | TbPYK orthogonal 28µM
O=C(O)c1ccc(Nc2ncnc3scc(-c4ccccc4)c23)cc1	G9a inh inconclusive, BAZ2B inh inconclusive
CCOC(=O)c1sc(-c2ccc(C(F)(F)F)cc2)nc1O	none
CCN(CC)c1ccc(C(=C2C=CC(=[N+](CC)CC)C=C2)c2ccc(N(CC)CC)cc2)cc1	PLK1 PBD block 30µM, JMJD2A Tudor 1.3µM, HP1b binding inh 2.8µM (no result: G9a inh, BAZ2B inh) | TbPYK inh 22µM | TbPYK orthogonal inactive
CCn1cc(/C=C/C(=O)Nc2ccn(Cc3c(F)c(F)cc(F)c3F)n2)cn1	G9a inh 45µM | TbPYK inh 7.9µM | TbPYK orthogonal 13µM
CCOc1ccc(Nc2nc3ccccc3n3nnnc23)cc1	JMJD2A Tudor inconclusive
CC(C)(O)C1Cc2cc(/C=C/C(=O)O)c(O)cc2O1 (stereo not drawn)	PLK1 PBD block 3µM, G9a inh 2µM, ALOX12 inh inconclusive, BAZ2B inh 20µM, JMJD2A Tudor 4µM, HP1b binding inh inconclusive | TbPYK inh 13µM | TbPYK orthogonal 14µM
CCOC(=O)c1c(N)sc(N)c1C(=O)OCC	PLK1 PBD block 3.4µM, G9a inh 3.2µM, ALOX12 inh 50µM, BAZ2B inh 50µM, JMJD2A Tudor inconclusive, HP1b binding inh 8.9µM | TbPYK inh 32µM | TbPYK orthogonal 14µM
O=C1C=C(NCCc2cc(Br)c(O)c(Br)c2)C(=O)c2ncccc21	PLK1 PBD block 2.7µM, ALOX12 inh 35µM, JMJD2A Tudor 28µM, HP1b binding inh 32µM (no result: G9a inh, BAZ2B inh) | TbPYK inh 11µM | TbPYK orthogonal 16µM
CCCC(=O)NC1=C(Cl)C(=O)c2ccccc2C1=O	PLK1 PBD block 3µM, ALOX12 inh inconclusive, JMJD2A Tudor 1.8µM, HP1b binding inh 7.1µM (no result: G9a inh, BAZ2B inh) | TbPYK inh 7.1µM | TbPYK orthogonal 7.1µM
